Measurements taken from PubChem BioAssay (NCI).
The panel holds about 79,000 compounds, 15% with a hit somewhere; the sample as a whole holds those more often. Unmarked numbers belong to inactive results. Active and inactive are the calls of the source. No stated cut-off is given here; in the data, active means growth inhibition above about 70%; inactive means the rest.

Assays:
[1] = NCI Yeast Anticancer Drug Screen. Data for the rad50 strain (AID 155);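 further: 0% = growth of vehicle-only cultures of the same strain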; settings: S. cerevisiae rad50 strain growth inhibition; at 50.0 µM; stronger effect = higher value
Summary of the method: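 Vehicle-treated cultures provide the reference for the growth inhibition reported for compound-exposed, repair-deficient yeast.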

[2] = NCI Yeast Anticancer Drug Screen. Data for the mec2-1 strain (AID 157); settings: S. cerevisiae mec2-1 strain, at 50.0 µM, stronger effect = higher value
Summary of the method: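 Vehicle-treated cultures served as reference for growth inhibition of compound-exposed mec2-1 yeast.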

[3] = NCI Yeast Anticancer Drug Screen. Data for the sgs1 mgt1 strain (AID 161);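 further: 0% = growth of cultures given vehicle only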; settings: S. cerevisiae sgs1 mgt1 strain, at 50.0 µM, stronger effect = higher value
Summary of the method: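 Test agents were incubated with a DNA-repair-mutant yeast strain. Growth was then read and compared against vehicle-treated controls.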

[4] = NCI Yeast Anticancer Drug Screen. Data for the cln2 rad14 strain (AID 165);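 further: 0% = growth equal to vehicle treated cultures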; settings: S. cerevisiae cln2 rad14 strain, at 50.0 µM, stronger effect = higher value
Summary of the method: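 Each compound was tested on cln2 rad14 yeast. Inhibition of growth was calculated against vehicle-exposed controls.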

[5] = NCI Yeast Anticancer Drug Screen. Data for the bub3 strain (AID 167); settings: S. cerevisiae bub3 mutant strain, at 50.0 µM, stronger effect = higher value
Summary of the method: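 Mutant yeast screening strain plus compound; vehicle-treated cultures serve as the 0% inhibition reference.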

[6] = NCI Yeast Anticancer Drug Screen. Data for the mlh1 rad18 strain (AID 175); settings: S. cerevisiae mlh1 rad18 strain growth inhibition; at 50.0 µM; stronger effect = higher value
Summary of the method: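 Vehicle-treated cultures served as the reference for growth inhibition in a yeast strain carrying DNA damage repair alterations exposed to each compound.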

Row | Compound | growth inhibition [1] | growth inhibition [2] | growth inhibition [3] | growth inhibition [4] | growth inhibition [5] | growth inhibition [6]
1 | O=C1c2c(O)cc(O)cc2OC(c2ccc(O)c(O)c2)C1O (centres undefined) | 9.55% | -23.6% | 11.2% | -0.65% | -9.05% | -18.7%
2 | C=C1C(=O)O[C@@H]2C[C@@]3(C)CC(=O)C=C(C)[C@@H]3C[C@H]12 | 12.6% | -7.15% | -7.2% | 24.7% | 15.8% | -16.4%
3 | COc1ccc2c(C)cc(N/N=C/c3ccc(C)s3)nc2c1 | -23.4% | -26.5% | -19.4% | 9.05% | -39.1% | -12.1%
4 | CCOC(=O)c1cc(C)nc2c1c(=O)n(-c1ccccc1)c(=O)n2CCCCN1CCN(c2ncccn2)CC1 | 9.75% | -32.4% | 12.2% | 7.45% | -16.9% | -38.5%
5 | COc1ccc2nc(NC(=O)/C(C#N)=C/c3ccccc3)sc2c1 | 5.9% | -24.9% | 44.6% | -3.3% | -8.95% | -5.7%
6 | Cc1ccc(/C=N/Nc2cnccn2)s1 | -30.9% | -25.2% | -30.9% | 15.2% | -41.2% | -9.3%
7 | COc1ccc2cc1Oc1ccc(cc1)C[C@@H]1c3cc(c(OC)cc3CCN1C)Oc1c(OC)c(OC)cc3c1[C@H](C2)N(C)CC3 | 22.1% | -19.9% | 6.25% | 5.1% | 9.4% | -49.9%
8 | CNc1nc2c(C)ccc3[nH]c(N(C)C)nc3c-2n1 | 14.2% | -32.8% | 11.3% | 8.1% | 4.65% | -10.9%
9 | COC(=O)c1ccc(NC(=O)O/N=C(\Cl)C(C)C)cc1 | -21.6% | -20.7% | 59.7% | 8.85% | 34.1% | 0.75%
10 | O=C1NC(N/N=C\c2ccccc2)=N/C1=C/c1ccccc1 | -2.9% | 5.2% | -0.1% | 2.25% | -0.3% | -26.5%
11 | O=C1NC(N/N=C\C(O)C(O)C(O)C(O)CO)=N/C1=C\c1ccc(Cl)cc1 (centres undefined) | 23.6% | 30.6% | 25.8% | 26.9% | 24.4% | 17.6%
12 | N=C1N=C(N)CS1 | 2.6% | -10% | 3.8% | 12.4% | 25.9% | 3.85%
13 | O=C1c2ccccc2-c2c1c1ccccc1c(=O)n2-c1cccnc1 | 63.5% | 6.95% | 26.2% | 32.3% | 6% | -9.05%
14 | COc1cc(-c2nc(SC)nc3c2CCc2ccccc2-3)cc(OC)c1OC | -6% | -5.85% | 2.95% | 10.9% | 4.35% | -20.2%
15 | COc1ccc2c(c1)N(C(C)=O)CN1C(=O)CCC21 (centres undefined) | -10.4% | 1.25% | -1.25% | 21.8% | 6.85% | -66%
16 | CC(C)=CCc1c(OC(=O)c2c(C)cc(O)cc2O)cc(CO)c(CO)c1O | 5.1% | 11.4% | 30.4% | 5.95% | 8.65% | -54.9%
17 | CC(C)C1OC(N)=C(C#N)C1(C#N)C#N (centres undefined) | 8.9% | 27% | -7.35% | -11.8% | -19% | -38.6%
18 | C=CCNC1=C2C[C@@H](C)C[C@@H](OC)[C@@H](OC(=O)CCCN)[C@H](C)/C=C(\C)[C@@H](OC(N)=O)[C@H](OC)/C=C\C=C(/C)C(=O)NC(=CC1=O)C2=O | -5.15% | -0.55% | 14.2% | 13.2% | 20.6% | 4.6%
19 | N#Cc1nc(-c2cccc(-c3nc(C#N)c(N)o3)n2)oc1N | 2.7% | 13.7% | -18.1% | 7.9% | -11.8% | -58.6%

Row | Compound | growth inhibition [1] | growth inhibition [2] | growth inhibition [3] | growth inhibition [4] | growth inhibition [5] | growth inhibition [6]
20 | NC(=S)Nc1[nH]c(=S)nc2c1SC1=N/C(=C\c3ccco3)C(=O)N12 | 7.45% | -13.6% | 25.5% | 18.1% | 33.9% | 28.2%
21 | N#CC1(C#N)C2CCCCC23OC(=N)C1(C#N)C(c1ccccc1)O3 (centres undefined) | 9.3% | 12.2% | -22.7% | -15.3% | -29.9% | -16.6%
22 | C[C@]12CC[C@@H]3c4ccc(OS(N)(=O)=O)cc4CC[C@H]3[C@@H]1CCC2=O | 2.35% | 8.15% | -2.05% | 8.35% | 5.6% | 15.8%
23 | Cc1ccc(OCC2OC(n3cnc4nc(N)nc(Cl)c43)CC2Oc2ccc(C)cc2)cc1 (centres undefined) | 20.2% | 28.4% | 44.7% | 46.5% | 49.3% | 2.6%
24 | COC(=O)C(=O)C(C(=O)C(=O)Nc1ccccc1OC)c1nc2ccc([N+](=O)[O-])cc2[nH]c1=O (centres undefined) | 16.4% | 19.4% | 10.9% | -19.6% | 36.1% | 21.6%
25 | C[C@@H]1C[C@@H]2OC(=O)[C@]3(C)[C@H]2[C@@H](OC3(C)O)[C@]2(C)C(=O)C=C[C@@H]12 (some centres undefined) | -27.6% | -45.6% | -40.4% | -12.7% | -48.6% | -35.5%
26 | N#CC1(C#N)C2CCCCC23OC(=N)C1(C#N)C(c1ccco1)O3 (centres undefined) | 15.8% | 19.7% | -29.2% | -17.1% | -41.5% | -25.4%
27 | CC1CC(C(=O)OC2OC(COC3OC(CO)C(OC4OC(C)C(O)C(O)C4O)C(O)C3O)C(O)C(O)C2O)C2CCC3(C)C(=CCC4(C)C3CCC3C(C)(CO)C(O)C(O)CC34C)C2C1C (centres undefined) | 60.1% | 68.1% | 72.8% (active) | 26.8% | 77.8% (active) | 24.4%
28 | CCN(CC)C(=O)c1cccnc1 | 0.8% | -46.9% | -33% | 14.2% | -20.4% | 18.6%
29 | CC1C2(C)OC(=N)C(C#N)(C(c3cccc([N+](=O)[O-])c3)O2)C1(C#N)C#N (centres undefined) | 8.15% | 1.55% | -13.6% | 0.15% | -10.4% | -9.1%
30 | CCCCCCCCCCCCC/C=C/[C@H]1[C@@H](C(=O)OC)N1S(=O)c1ccc(C)cc1 (some centres undefined) | -15.1% | -27.6% |  | -13.1% | -10.5% | -43.5%
31 | O=C(/C=C(\[O-])c1ccccc1)CCCCCCC(=O)/C=C(\[O-])c1ccccc1.O=C(/C=C(\[O-])c1ccccc1)CCCCCCC(=O)/C=C(\[O-])c1ccccc1.O=C(/C=C(\[O-])c1ccccc1)CCCCCCC(=O)/C=C(\[O-])c1ccccc1.[Y+3].[Y+3] | 7.3% | -3.7% | 8.75% |  | 15.4% | -1.85%
32 | CCCCCC(O)(CCCCC)CCCCCCCCC1=C(O)c2ccccc2C(=O)C1=O | -17.7% | -18.6% |  | 5.75% | 1% | -79.2%
33 | O=C(/C=C/c1ccccc1)Nc1ccccc1 | 12.9% | -21% | 6.35% |  | 7.05% | 35.6%
34 | O=C(/C=C(\[O-])c1ccccc1)CCCCCCC(=O)/C=C(\[O-])c1ccccc1.O=C(/C=C(\[O-])c1ccccc1)CCCCCCC(=O)/C=C(\[O-])c1ccccc1.O=C(/C=C(\[O-])c1ccccc1)CCCCCCC(=O)/C=C(\[O-])c1ccccc1.[Nd+3].[Nd+3] | 26.4% | 22.5% | 30.1% |  | 31.2% | 22.1%
35 | CC1CC2(OC2C)C(=O)OC2CCN(C)C/C=C(/COC(=O)C1(C)O)C2=O (centres undefined) | 2.3% | 7.05% |  | 4.85% | -10.8% | -52%
36 | CC(C)=CCc1cc(C2COc3cc4c(c(O)c3C2=O)C=CC(C)(C)O4)c(O)cc1O (centres undefined) | 91.3% (active) | 93% (active) |  | 90.9% (active) | 91.6% (active) | 88% (active)
37 | O=C(NC1=NC2C=CC([N+](=O)[O-])=CC2S1)C(=O)Nn1c(=S)[nH]c2ccccc2c1=O (centres undefined) | 6.8% | -14.9% |  | 10.8% | 20.7% | 24.1%
